Values joined by “and” are separate entries in the source; they are usually repeats but may differ in a detail not shown here. Equal entries are not always repeated. Results filed as inconclusive are left out. More than one record can exist for a structure, and the calls need not agree. Active and inactive are the calls of the source. Unless noted, calls follow the shape of the dose curve; as a rule, active = well fitted curve in the direction sought with a large enough effect in the repeat runs; inconclusive = weak or mixed curves; inactive = no such curve, though single readings can be large; an effect the other way counts as inactive or inconclusive.
Assays:
[1] = molecular target: Thyrotropin receptor (Homo sapiens) (UniProt P16473); test: qHTS assay to identify small molecule agonists of the thyroid stimulating hormone receptor (TSHR) signaling pathway (AID 1224843; calls by dose curve; also: nearly all actives have a fitted effect of over 45% in size)
Summary of the method: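 Screening of the Tox21 10K collection used HEK293 cells engineered with TSHR at 800 cells per well. After a 30-min room-temperature compound exposure, HTRF cAMP reagents were added and fluorescence recorded 1 h later.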

[2] = qHTS assay to identify small molecule agonists of the hypoxia (HIF-1) signaling pathway - cell viability counter screen (AID 1224844; calls by dose curve; also: nearly all actives have a fitted effect of over 50% in size; also: potency is read from the fitted curve at half-maximal effect)
Summary of the method: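 Multiplexed with the HRE beta-lactamase assay, this viability read used CellTiter-Glo luminescence (30 min, RT) on HRE-bla ME-180 cells treated 17 hrs with compounds in 0.5% dialyzed FBS medium.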

[3] = qHTS RealTime-Glo MT Cell Viability Assay in HEK293 cells - 32 hour (AID 1224868); also: nearly all actives have a fitted effect of over 50% in size; also: potency is read from the fitted curve at half-maximal effect
Summary of the method: (§1)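 Homogeneous bioluminescent viability format in HEK293 cells (600 cells/well). Following 5 h at 37 C/5% CO2, 23 nL compound was pintooled; the signal was measured repeatedly during 40 h incubation.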

[4] = A CellTox Green Cytotoxicity Assay to monitor cytotoxicity in HEK293 cells - 0 hour (AID 1224869); also: nearly all actives have a fitted effect of over 50% in size
Summary of the method: (§2)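 Seeding of HEK293 cells together with cytotoxicity dye preceded a 5 h incubation at 37 C/5% CO2. Test compounds in DMSO were then added and fluorescence monitored across 40 h.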

[5] = qHTS RealTime-Glo MT Cell Viability Assay in HepG2 cells - 40 hour (AID 1224870); also: nearly all actives have a fitted effect of over 50% in size; also: potency is read from the fitted curve at half-maximal effect
Summary of the method: (§3)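 Real-time viability: cells seeded at 600 per well together with NanoLuc and cell-permeant prosubstrate, compounds added after 5 h incubation. Luminescence tracked at 0, 8, 16, 24, 32 and 40 h of exposure.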

[6] = A CellTox Green Cytotoxicity Assay to monitor cytotoxicity in HEK293 cells - 40 hour (AID 1224871); also: nearly all actives have a fitted effect of over 45% in size; also: potency is read from the fitted curve at half-maximal effect
Summary of the method: as §2

[7] = qHTS RealTime-Glo MT Cell Viability Assay in HEK293 cells - 16 hour (AID 1224872); also: nearly all actives have a fitted effect of over 50% in size; also: potency is read from the fitted curve at half-maximal effect
Summary of the method: as §1

[8] = qHTS RealTime-Glo MT Cell Viability Assay in HepG2 cells - 8 hour (AID 1224873); also: nearly all actives have a fitted effect of over 55% in size
Summary of the method: as §3

[9] = qHTS RealTime-Glo MT Cell Viability Assay in HEK293 cells - 40 hour (AID 1224874); conditions: RealTime-Glo luminescence; max response: stronger effect = lower value; also: nearly all actives have a fitted effect of over 50% in size; also: potency is read from the fitted curve at half-maximal effect
Summary of the method: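 Tox21 screen in HEK293 using RealTime-Glo MT chemistry, with cells and reagent co-dispensed. Luminescence proportional to viable cell number was captured at intervals during 40 h compound exposure at 37 C.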

[10] = A CellTox Green Cytotoxicity Assay to monitor cytotoxicity in HEK293 cells - 24 hour (AID 1224875); also: nearly all actives have a fitted effect of over 45% in size; also: potency is read from the fitted curve at half-maximal effect
Summary of the method: as §2

[11] = A CellTox Green Cytotoxicity Assay to monitor cytotoxicity in HepG2 cells - 16 hour (AID 1224876); also: nearly all actives have a fitted effect of over 45% in size; also: potency is read from the fitted curve at half-maximal effect
Summary of the method: (§4)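 Nonlytic assay: viable cells exclude the dye, so fluorescence scales with cell death. HepG2 at 600 cells/well, compounds added after 5 h, signal read across 40 h.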

[12] = qHTS RealTime-Glo MT Cell Viability Assay in HepG2 cells - 32 hour (AID 1224877); also: nearly all actives have a fitted effect of over 55% in size
Summary of the method: (§5)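 Cell number in HepG2 cultures estimated from NanoLuc luminescence generated by metabolic reduction of a prosubstrate by living cells. The homogeneous, nonlytic format allowed repeated reads at 0, 8, 16, 24, 32 and 40 h of compound exposure.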

[13] = A CellTox Green Cytotoxicity Assay to monitor cytotoxicity in HepG2 cells - 24 hour (AID 1224878); also: nearly all actives have a fitted effect of over 45% in size; also: potency is read from the fitted curve at half-maximal effect
Summary of the method: as §4

[14] = A CellTox Green Cytotoxicity Assay to monitor cytotoxicity in HepG2 cells - 40 hour (AID 1224879); also: nearly all actives have a fitted effect of over 40% in size; also: potency is read from the fitted curve at half-maximal effect
Summary of the method: as §4

[15] = qHTS assay to identify small molecule agonists of H2AX (AID 1224845; active = well fitted activation curve with a large enough effect in the signal ratio in the repeat runs, not every such curve was filed as active; the % refers to the signal ratio)
Summary of the method: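 Phospho-H2AX Ser139 measured by HTRF (ex 320 nm; em 665 and 620 nm) after 24 hr antibody incubation. Compounds, 15 concentrations, 0.76% DMSO, were applied to CHO-K1 cells for 3hr at 37C before lysis.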

[16] = qHTS assay to identify small molecule agonists of the hypoxia (HIF-1) signaling pathway (AID 1224846; active = well fitted activation curve with a large enough effect in the signal ratio in the repeat runs, not every such curve was filed as active; the % refers to the signal ratio; also: potency is read from the fitted curve at half-maximal effect)
Summary of the method: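 Hypoxia-pathway activation was scored as increased beta-lactamase from an HRE-controlled reporter in ME-180 cells; plated at 2,000 cells per well with 0.5% dialyzed FBS, they were exposed 17 hrs to compounds and then given CCF4-AM.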

[17] = qHTS assay to identify small molecule agonists of H2AX - cell viability counter screen (AID 1224847; calls by dose curve; also: nearly all actives have a fitted effect of over 30% in size; also: potency is read from the fitted curve at half-maximal effect)
Summary of the method: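 Wild-type CHO-K1 cells (10% FBS medium) were plated overnight at 37C, exposed to compounds at 15 concentrations for 3 hr at 37C (0.76% DMSO final), and viability was read as CellTiter-Glo luminescence after 30 min at room temperature.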

[18] = qHTS RealTime-Glo MT Cell Viability Assay in HepG2 cells - 24 hour (AID 1224867); also: nearly all actives have a fitted effect of over 50% in size; also: potency is read from the fitted curve at half-maximal effect
Summary of the method: as §5

[19] = qHTS assay to identify small molecule agonists of the estrogen related receptor (ERR) signaling pathway from Tox21 library (AID 1224849; calls by dose curve; also: nearly all actives have a fitted effect of over 15% in size); conditions: ERR reporter cell line, ONE-Glo luciferase, 18 h
Summary of the method: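 Six hours post-seeding at 37 C/5% CO2, ERR cells receive DMSO-solubilised compounds; after 18 h at 37 C, ONE-Glo reagent is applied and luminescence recorded.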

[20] = qHTS assay to identify small molecule antagonists of the estrogen related receptor (ERR) signaling pathway from Tox21 library (AID 1224848); also: nearly all actives have a fitted effect of over 50% in size; also: potency is read from the fitted curve at half-maximal effect
Summary of the method: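 Antagonist-mode screen of the Tox21 10K library in an NTP-provided ERR reporter cell line; 18 h compound exposure at 37 C, luminescence measured with ONE-Glo.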
% is scaled to controls: 0 for no effect and ±100 for the full control effect.

Sequence of Thyrotropin receptor (Homo sapiens) (P16473 whole entry, looked up): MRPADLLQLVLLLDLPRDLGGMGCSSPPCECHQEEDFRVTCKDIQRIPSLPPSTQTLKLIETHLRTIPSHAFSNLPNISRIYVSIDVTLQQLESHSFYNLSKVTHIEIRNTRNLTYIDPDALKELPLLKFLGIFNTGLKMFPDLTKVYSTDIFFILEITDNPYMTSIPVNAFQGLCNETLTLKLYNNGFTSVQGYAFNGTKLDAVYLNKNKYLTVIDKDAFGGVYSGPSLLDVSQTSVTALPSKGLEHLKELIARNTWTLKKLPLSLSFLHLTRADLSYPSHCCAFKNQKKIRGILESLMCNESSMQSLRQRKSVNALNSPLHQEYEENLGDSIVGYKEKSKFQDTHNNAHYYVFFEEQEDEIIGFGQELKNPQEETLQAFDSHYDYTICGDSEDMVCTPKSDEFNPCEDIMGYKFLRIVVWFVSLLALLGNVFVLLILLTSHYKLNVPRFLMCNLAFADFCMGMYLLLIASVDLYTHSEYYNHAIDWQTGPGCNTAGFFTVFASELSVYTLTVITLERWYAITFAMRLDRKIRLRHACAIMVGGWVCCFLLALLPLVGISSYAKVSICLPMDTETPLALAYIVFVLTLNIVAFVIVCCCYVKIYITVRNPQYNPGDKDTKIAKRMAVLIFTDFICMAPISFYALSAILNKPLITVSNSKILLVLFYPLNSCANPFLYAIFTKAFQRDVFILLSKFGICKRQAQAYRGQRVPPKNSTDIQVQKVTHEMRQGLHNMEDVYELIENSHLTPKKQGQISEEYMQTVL

CC(=O)O[C@]1(C(C)=O)CC[C@H]2[C@@H]3C=C(Cl)C4=CC(=O)[C@@H]5C[C@@H]5[C@]4(C)[C@H]3CC[C@@]21C
inactive: Potency [1] | Potency [2] | Potency [4] | Potency [5] | Potency [6] | Potency [8] | Potency [10] | Potency [11] | Potency [12] | Potency [13] | Potency [14]
active: Potency [9] 21.9 µM
21.9 µM (active) and inactive: Potency [7]
24.5 µM (active) and inactive: Potency [3]

CCCCC(CC)COC(=O)c1ccc(N(C)C)cc1 (configuration not stated)
inactive: Potency [2] | outcome [15] | Potency [16] | Potency [17] | Potency [18] | Potency [3] | Potency [4] | Potency [5] | Potency [6] | Potency [8] | max response [9] -14.3% and -13.1% and -14.9% | Potency [10] | Potency [11] | Potency [12] | Potency [13] | Potency [14]

c1ccc2c(c1)c1cccc3ccc4cccc2c4c31
43.4 µM (active) and inactive: Potency [16]
inactive: Potency [1] | Potency [2] | Potency [17] | Potency [18] | Potency [4] | Potency [5] | Potency [6] | Potency [8] | Potency [10] | Potency [11] | Potency [12] | Potency [13] | Potency [14]
inactive and 17.4 µM (active): Potency [3]

O=C(Nc1ccc([N+](=O)[O-])cc1Cl)c1cc(Cl)ccc1O
inactive and 29.3 nM (active): Potency [11]
active: Potency [17] 2.84 µM | Potency [3] 3.47 µM and 928 nM | Potency [6] 24.5 µM and 13.1 µM | Potency [9] 2.19 µM and 827 nM | Potency [13] 5.49 µM | Potency [14] 4.9 µM and 2.33 µM
inactive: Potency [1] | Potency [18] | Potency [4] | Potency [8] | Potency [10] | cytotoxicity [13] 38% [at 15.8 µM]

O=C1c2cccc(O)c2C(=O)c2c(O)cccc21
inactive: Potency [2] | outcome [15] | Potency [16] | Potency [17] | activity change, positive = activation ([19]; at 42.5 µM (top of the series)) -19.1% | activity change, positive = activation ([19]; at 92.4 µM (top of the series)) -20.9% | Potency [18] | Potency [4] | Potency [5] | Potency [6] | Potency [8] | Potency [10] | Potency [11] | Potency [12] | Potency [13] | Potency [14]

OC[C@H]1O[C@@H]2O[C@H]3[C@H](O)[C@@H](O)[C@@H](O[C@H]4[C@H](O)[C@@H](O)[C@@H](O[C@H]5[C@H](O)[C@@H](O)[C@@H](O[C@H]6[C@H](O)[C@@H](O)[C@@H](O[C@H]7[C@H](O)[C@@H](O)[C@@H](O[C@H]8[C@H](O)[C@@H](O)[C@@H](O[C@H]1[C@H](O)[C@H]2O)O[C@@H]8CO)O[C@@H]7CO)O[C@@H]6CO)O[C@@H]5CO)O[C@@H]4CO)O[C@@H]3CO
inactive: Potency [2] | outcome [15] | Potency [16] | Potency [17] | Potency [18] | Potency [3] | Potency [4] | Potency [5] | Potency [6] | Potency [7] | Potency [8] | Potency [10] | Potency [11] | Potency [12] | Potency [13] | Potency [14]

CCCCNS(=O)(=O)c1ccccc1
inactive and 4.36 µM (active): Potency [3]
inactive and 7.76 µM (active): Potency [7]
inactive: Potency [2] | outcome [15] | Potency [16] | Potency [17] | Potency [18] | Potency [4] | Potency [5] | Potency [6] | Potency [8] | Potency [10] | Potency [11] | Potency [12] | Potency [13] | Potency [14]

Cc1c(OCC(F)(F)F)ccnc1CS(=O)c1nc2ccccc2[nH]1 (configuration not stated)
inactive: Potency [1] | Potency [2] | Potency [17] | Potency [20] | activity change, positive = activation ([19]; at 92.4 µM (top of the series)) -7.88% | Potency [18] | Potency [4] | Potency [5] | Potency [6] | Potency [8] | Potency [10] | Potency [11] | Potency [12] | Potency [13] | Potency [14]
active: activity change, positive = activation ([19]; at 42.5 µM (top of the series)) -8.69% | Potency [3] 19.5 µM and 10.7 µM | Potency [7] 19.5 µM and 23.9 µM

c1ccc2sc(SSN3CCOCC3)nc2c1
active: Potency [2] 54.8 µM and 54.9 µM | Potency [18] 54.9 µM | Potency [3] 21.8 µM and 43.6 µM | Potency [6] 38.8 µM and 49 µM | Potency [7] 43.6 µM | Potency [9] 19.5 µM and 43.6 µM | Potency [10] 38.8 µM | Potency [13] 54.9 µM | Potency [14] 54.8 µM and 49 µM
inactive: Potency [1] | Potency [20] | activity change, positive = activation ([19]; at 92.4 µM (top of the series)) 4.82% and -28.8% | Potency [4]
inactive and 54.9 µM (active): Potency [5]

CCCCOCCOCCO
inactive: Potency [1] | Potency [2] | Potency [16] | Potency [17] | Potency [18] | Potency [3] | Potency [4] | Potency [5] | Potency [6] | Potency [7] | Potency [8] | max response [9] 0.043% and 0.397% | Potency [10] | Potency [11] | Potency [13] | Potency [14]

O=C(COc1ccc(Cl)cc1)N1CCN(Cc2ccc3c(c2)OCO3)CC1
active: Potency [20] 27.3 µM and 18.8 µM | Potency [3] 43.6 µM | Potency [9] 38.9 µM
101 µM (active) and inactive: Potency [17]
inactive: Potency [2] | outcome [15] | Potency [16] | activity change, positive = activation ([19]; at 42.5 µM (top of the series)) -37.2% | activity change, positive = activation ([19]; at 92.4 µM (top of the series)) -59.3% | Potency [18] | Potency [4] | Potency [5] | Potency [6] | Potency [8] | Potency [10] | Potency [11] | Potency [13] | Potency [14]

Source: PubChem BioAssay (Tox21)
